RORgamma inh: ROR gamma (mouse) transcription inhibition; P51450; Drosophila S2 Gal4-RORgamma UAS-luciferase reporter, 20 h; Potency, µM (highest dose often 53.6 µM), without a hit: top-dose activity change, negative = inhibition, hits mostly inhibitors; 310,000 compounds, 5.4% hits; AID 2551; note: nearly all actives have a fitted effect of over 60% in size
Target sequence (P51450 whole entry, looked up, the tested form may be a part): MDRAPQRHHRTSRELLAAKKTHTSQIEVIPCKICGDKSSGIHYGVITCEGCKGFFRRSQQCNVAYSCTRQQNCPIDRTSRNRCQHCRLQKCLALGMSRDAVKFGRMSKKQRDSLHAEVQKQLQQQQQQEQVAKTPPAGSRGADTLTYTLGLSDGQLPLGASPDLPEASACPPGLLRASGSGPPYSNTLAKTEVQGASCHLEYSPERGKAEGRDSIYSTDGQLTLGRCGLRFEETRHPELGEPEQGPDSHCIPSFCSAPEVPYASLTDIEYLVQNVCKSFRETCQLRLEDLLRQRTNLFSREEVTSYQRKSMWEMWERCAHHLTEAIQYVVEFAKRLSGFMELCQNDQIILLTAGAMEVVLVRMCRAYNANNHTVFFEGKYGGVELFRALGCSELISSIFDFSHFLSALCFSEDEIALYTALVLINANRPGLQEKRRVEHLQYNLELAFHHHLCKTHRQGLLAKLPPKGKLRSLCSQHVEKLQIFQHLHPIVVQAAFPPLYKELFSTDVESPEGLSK
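In this cell-based reporter format, copper sulfate (700 uM final) drives Gal4–ROR gamma fusion expression from a metallothionein promoter in Drosophila Schneider cells; compounds preincubated 1 hr, reporter read after 20 hr at ambient temperature.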
Gal4-VP16 FLuc: Gal4-VP16 reporter inhibition counter-screen | Drosophila S2 Gal4-VP16 UAS-luciferase, luminescence, 20 h | Potency, µM (doses to about 53.6 µM), for inactives: at the top dose activity, negative = inhibition, usual class: inhibitors | 310,000 compounds, 3.5% hits | AID 2546;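 note: Gal4-VP16 expression switched on by copper sulfate through the metallothionein promoter; nearly all actives have a fitted effect of over 50% in size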
TDP1 cell CPT: DT40-hTDP1 cell growth loss with CPT | Potency, µM (highest dose often 46.2 µM), for the others: at the top dose activity change, negative = growth inhibition, most hits filed as inhibitors | 420,000 compounds, 12% hits | chicken DT40 Tdp1-/-;hTDP1 cells + 20 nM CPT, ATP luminescence, 48 h; note: nearly all actives have a fitted effect of over 55% in size
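Chicken DT40 Tdp1-/- cells stably complemented with human TDP1 were seeded at 400 cells/well in medium containing 20 nM camptothecin, exposed to pin-transferred compounds, and grown at 37 °C for at least 48 hr. Viability was read as ATP luminescence.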
ELG1 DNA repair: inhibitors of ELG1-dependent DNA repair in HEK293T cells | HEK293T ELG1-luciferase reporter, luminescence, 16 h; DNA damage induced by 5-fluorouridine | Potency, µM (top dose mostly 46.1 µM), for the others: at the top dose activity change, negative = inhibition, most hits filed as inhibitors | 330,000 compounds, 2.3% hits | AID 504467; note: nearly all actives have a fitted effect of over 55% in size
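In this reporter screen, reduction of luminescence relative to DMSO vehicle indicated activity. Compounds and 5-fluorouridine were added together to 2,000 cells per well, incubated for 16 hr at 37 °C, then developed with ONE-Glo.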
ALOX12 inh: inhibitors of human 12S-lipoxygenase ALOX12. P18054. purified 12hLO, xylenol orange hydroperoxide absorbance. Potency, µM (series often up to 108 µM), without a hit: top-dose activity change, negative = inhibition, actives largely listed as inhibitors. 580,000 compounds, 1.1% hits
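Purified human 12hLO at 150 nM in 25 mM Hepes, 0.01% Triton X-100, pH 7.0, preincubated 15 min at room temperature with compound. Reaction started with 40 uM arachidonic acid, 30 min at room temperature. Hydroperoxide measured by Fe-xylenol orange, 573/405 nm absorbance ratio.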
TDP1 cell noCPT: qHTS for Inhibitors of human tyrosyl-DNA phosphodiesterase 1 (TDP1): qHTS in cells in absence of CPT; DT40 Tdp1-/- hTDP1 cells, no CPT, ATP luminescence, 48 h; Potency, µM (doses to about 46.2 µM), without a hit: top-dose activity change, negative = growth inhibition, actives largely listed as inhibitors; 420,000 compounds, 15% hits; AID 686978, 2013; note: nearly all actives have a fitted effect of over 55% in size
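Compound effects on proliferation are scored in DT40 Tdp1-/-;hTDP1 cells in the absence of CPT. ATP levels (CellTiter-Glo luminescence) are recorded after a ≥48 hr, 37 °C incubation.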
Starred values were filed as active, the others as inactive; i = inactive; u = inconclusive; x = no result shown; [ ] = another dose, or the depositor's remark. Hits are enriched below; roughly 15% of the tested compounds scored in any of these assays. Calls come from the whole dose curve; as a rule, active = well fitted curve in the direction sought with a large enough effect; inconclusive = small, poorly fitted or top-dose-only effect, or another doubt; inactive = no such curve, though single readings can be large; an effect the other way counts as inactive or inconclusive. % is set by controls: 0 for no effect and ±100 for the full control effect; potency is the fitted concentration of half-maximal effect.

SMILES | RORgamma inh | Gal4-VP16 FLuc | TDP1 cell CPT | ELG1 DNA repair | ALOX12 inh | TDP1 cell noCPT
CCCCOc1ccc(/C=N/Nc2cc(N3CCOCC3)nc(C)n2)cc1 | -109% | u | 18µM* | u | 0% | 21µM*
CCC1CCc2sc(C(=O)NCC3CCCO3)cc2C1 (centres undefined) | x | x | u | u | -5% | 18µM*
OCCCNc1cc(-c2ccccc2)nc2cc(-c3ccc(F)cc3)nn12 | 20%[1.91 µM] | 6% | 8.2µM* | u | 20% | 5.2µM*
CCN(Cc1ccccc1)C(=O)c1c(-c2ccccc2Cl)noc1C | -2% | -4% | u | 13% | 12% | 12µM*
Cn1c(=O)c2c(nc(CN3CCOCC3)n2CC(=O)c2ccccc2)n(C)c1=O | x | x | -22% | x | 18% | u
COc1ccc(N(C)C(=O)c2ccc3ccccc3n2)cc1OC | x | x | x | x | 4% | x
CC(C)(C)C1CCc2c(sc(NC(=O)c3ccco3)c2C(N)=O)C1 (centres undefined) | -27% | -14% | u | u | 25% | u
CCN1C(=O)C(O)(CC(=O)c2ccc(-n3cccc3)cc2)c2ccccc21 (centres undefined) | 23% | -4% | u | -9% | -3% | u
CC1Cc2ccccc2N1CC(=O)Nc1ccc(Cl)c(S(=O)(=O)N(C)C)c1 (centres undefined) | 16% | 8% | 6% | 23µM* | 6% | -1%
C[C@@H](C(=O)NCCc1c[nH]c2ccccc12)[C@H]1C[C@]1(C)[C@H](NC(=O)OCc1ccccc1)c1ccccc1 | 138% | -13% | 6.5µM* | 18µM* | u | 16µM*
CCNC(=S)/N=C(/Nc1ccc(OC)cc1)Nc1nc(C)cc(C)n1 | 1.8µM* | u | 23µM* | -6% | u | 21µM*
COC(=O)c1ccc2c(=O)n(Cc3ccco3)c(SCC(=O)Nc3ccc(C)c(Cl)c3)nc2c1 | -3% | 0% | 10µM* | u | -7% | 21µM*
Cn1cccc1C(=O)N1CCC2(CC1)CN(c1ccccn1)C2 | -24% | 11% | -20% | x | -9%[57.4 µM] | u
Cc1ccccc1-c1nc(CN2CCCC2c2ccc(F)cc2)c(C)o1 (centres undefined) | -42% | 2% | 21µM* | -3% | -9% | 16µM*
CCCCC1=CC2=CC(=O)C(C)(OC(=O)CC)C(=O)C2=CN1CCCCO (centres undefined) | -1% | -6% | 16% | 13% | -17% | -4%
Cc1cc(Br)cn2c(Cc3ccccc3)c(-c3ccc(Cl)cc3)nc12 | x | x | -2% | x | 0% | -20%
COc1ccc(CN2C[C@H]3CN(Cc4ccc5c(c4)OCCO5)CCN3C2=O)cc1 | x | x | x | x | 1%[176 µM] | x
O=C(CCc1ncc(-c2ccccc2F)o1)N1CCOCC1 | x | x | x | x | -5% | x
COc1ccc(-c2nc(P(=O)(OC)OC)c(NCc3cccnc3)o2)cc1 | x | x | x | x | -25% | x
OCCN1CCN(c2ccc(-c3nc(-c4cccc(C(F)(F)F)c4)no3)cn2)CC1 | x | x | x | x | 59% | x
CC(CC(=O)N1CCN(c2cccc(Cl)c2)CC1)S(=O)(=O)c1ccc2c(c1)NC(=O)CO2 (centres undefined) | -41% | 14µM* | 4.1µM* | u | 2% | 2.3µM*
CC(=O)O[C@]1(C(C)=O)CC[C@H]2[C@@H]3C=C(Cl)C4=CC(=O)[C@@H]5C[C@@H]5[C@]4(C)[C@H]3CC[C@@]21C | u | -2% | u | -10% | -9% | 21µM*
O=C(O)c1ccccc1-c1ccc(/C=c2\sc3nc4cc(Br)cnc4n3c2=O)o1 | -13% | -2% | 16µM* | 13% | x | 18µM*
Cc1cc(/C=C2\SC(=O)N(C)C2=O)c(C)n1-c1ccc(O)cc1 | 19% | -27% | u | u | u | 21µM*
N=c1n(CC(=O)c2cccc([N+](=O)[O-])c2)c2ccccc2n1Cc1ccccc1 | 7.1µM* | u | 16µM* | -12% | u | 21µM*
SMILES | RORgamma inh | Gal4-VP16 FLuc | TDP1 cell CPT | ELG1 DNA repair | ALOX12 inh | TDP1 cell noCPT
COc1ccc(-c2noc(CN(C(=O)c3ccccc3Cl)C(C)C)n2)cc1 | x | x | 26µM* | x | -5% | 18µM*
COc1ccc(OC)c(NC(=O)COc2cccc(C)c2C)c1 | x | x | x | x | -5% | x
CSc1ccc(C(C)NC(=O)Cc2ccccc2C)cc1 (centres undefined) | x | x | x | x | 16% | x
COc1ccccc1-c1cc(C(=O)N/N=C/c2ccoc2)c2ccccc2n1 | 11µM* | u | u | u | 0% | 7.3µM*
OC(COC(c1ccccc1)c1ccccc1)CN1CCc2ccccc2C1 (centres undefined) | u | 7% | u | 3% | 1% | 21µM*
O=C(Nc1cccc2ncccc12)c1ccc(Br)c([N+](=O)[O-])c1 | -27% | 5% | u | -4% | -5% | u
N=c1scc(-c2ccccc2)n1/N=C/c1ccco1 | -27% | -7% | -6% | u | -15% | u
Cn1c(=O)c2c(nc(N3CCN(Cc4ccccc4)CC3)n2CC(=O)c2ccccc2)n(C)c1=O | x | x | -21% | x | 16% | 0%
O=C1C2C(c3ccccc3)CC=CC2[C@H](c2cccc([N+](=O)[O-])c2)N1Cc1ccccc1 (some centres undefined) | 5% | -16% | 16µM* | 0% | 0% | u
CC(C)c1ccc(-c2nnn(Cc3cc(=O)n4ccsc4n3)n2)cc1 | x | x | x | x | -19% | x
CCC(C)c1ccc(OCC(=O)Nc2cccc(-c3nc4ncccc4o3)c2)cc1 (centres undefined) | x | x | -89% | x | 1% | 16µM*
Cc1ccc(/C=c2/sc3nnc(-c4ccccc4Cl)n3c2=O)o1 | 4.5µM* | u | u | 3% | u | 12µM*
CNC(=S)NNC(=O)COc1ccc(C)c(C)c1 | 6.3µM* | 7.1µM* | 12% | u | 16% | u
CCOc1ccc(Nc2ncnc3c2cnn3-c2ccc(F)cc2)cc1 | x | x | -19% | x | -20% | -25%
O=C1NC2(CCN(C(=O)Cc3ccccc3)CC2)Oc2ccccc21 | x | x | x | x | 16%[176 µM] | x
CN1CCN(C(=O)C2CCN(c3nc(Cl)nc4nc[nH]c34)CC2)CC1 | x | x | x | x | 0% | x
CCc1ccc(NC(=S)N2CCCC(C(F)(F)F)C2)cc1 (centres undefined) | 13µM* | u | 10% | u | -8% | -25%
CC1=C(C(=O)N2CCN(c3cccc(Cl)c3)CC2)C2(CCCCC2)OC1=O | x | x | u | x | u | 21µM*
COc1ccc(C(C)=O)cc1CSc1nnc(-c2ccccc2O)n1-c1ccccc1 | 2.8µM* | -13% | u | u | 2% | u
CCN(CC)CCCNc1nc2cc(OC)c(OC)cc2c2nc(-c3cccnc3)nn12 | -35% | u | 15µM* | -17% | 24% | 13µM*
